Inconclusive results are not listed. Active and inactive are the calls of the source. Unless noted, the call rests on the fitted dose curve; in most records, active means well fitted curve in the direction sought with a large enough effect in the repeat runs; inconclusive means weak or mixed curves; inactive means no such curve, though single readings can be large; an effect the other way counts as inactive or inconclusive.
Assays:
[1] = qHTS assay to identify small molecule antagonists of the vitamin D receptor (VDR) signaling pathway - cell viability counter screen (AID 743225); further: on the % scale 0 is the no-effect control and ±100 the full control effect; nearly all actives have a fitted effect of over 50% in size
Outline: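 Compounds were pinned onto VDR-bla HEK 293T cells together with 1-alpha,25-dihydroxyvitamin D3 at 3 nM final. After 16 h at 37C and 5% CO2 plus the reporter readout, cell viability was measured by CellTiter-Glo luminescence (30 min, room temperature).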

[2] = qHTS assay to identify small molecule agonists of the NFkB signaling pathway (AID 1159509; active means well fitted curve in the direction sought with a large enough effect in the signal ratio in the repeat runs, not every such curve was filed as active; the % refers to the signal ratio; further: series mostly up to about 61 µM; on the % scale 0 is the no-effect control and ±100 the full control effect)
Outline: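 After overnight attachment, reporter cells received test compounds, DMSO or positive controls and were incubated 5 hr at 37 C. FRET substrate was then added for 1.5 hr at room temperature before dual-emission fluorescence reading.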

[3] = qHTS assay to identify small molecule agonists of the NFkB signaling pathway - cell viability counter screen (AID 1159515; calls by dose curve; further: series mostly up to about 61 µM; on the % scale 0 is the no-effect control and ±100 the full control effect; nearly all actives have a fitted effect of over 55% in size)
Outline: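 NFkB-bla ME-180 cells, 2,000/well, were plated overnight at 37 C, 5% CO2, then exposed to compounds in DMSO for 5 hr. After the bla FRET read, CellTiter-Glo was added to the same wells; luminescence was read after 30 min at room temperature.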

[4] = qHTS assay to identify small molecule agonists of the endoplasmic reticulum stress response signaling pathway (AID 1159516; active means well fitted activation curve with a large enough effect in the signal ratio in the repeat runs, not every such curve was filed as active; the % refers to the signal ratio; further: on the % scale 0 is the no-effect control and ±100 the full control effect)
Outline: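 CellSensor ESRE-bla HeLa cells, carrying a beta-lactamase reporter driven by the ER stress response element, were plated overnight and exposed to compounds for 5 hr at 37 C. Reporter activity was read as FRET substrate fluorescence after 2 hr at room temperature.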

[5] = qHTS assay to identify small molecule agonists of the endoplasmic reticulum stress response signaling pathway - cell viability counter screen (AID 1159517; calls by dose curve; further: series mostly up to about 61 µM; on the % scale 0 is the no-effect control and ±100 the full control effect; nearly all actives have a fitted effect of over 50% in size)
Outline: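 Luminescence readout: CellTiter-Glo, 30 min RT, same wells as the ESRE-bla reporter read. HeLa ESRE-bla, 1,500 cells/well, o/n 37 C; cpd 5 hr 37 C/5% CO2.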

[6] = qHTS assay to identify small molecule antagonists of the retinoid-related orphan receptor gamma (ROR-gamma) signaling pathway - cell viability counter screen (AID 1159520); further: on the % scale 0 is the no-effect control and ±100 the full control effect; nearly all actives have a fitted effect of over 50% in size
Outline: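 Tet-on ROR gamma CHO cells (1,000/well) were plated 4 hr, given compounds in DMSO for 2 hr at 37 C, then induced with 1 uM final doxycycline for 16 hr. Viability was read as ATP by CellTiter-Glo luminescence after 30 min.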

[7] = qHTS assay to identify small molecule agonists of the AP-1 signaling pathway - cell viability counter screen (AID 1159525; calls by dose curve; further: nearly all actives have a fitted effect of over 55% in size)
Outline: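 ME-180 AP-1-bla, 2500 cells/well, Opti-MEM + 0.5% dialyzed FBS; overnight 37 °C; cpd 15-pt titration, 5 h 37 °C; CellTiter-Glo 30 min RT; luminescence read; normalised to TOAB and DMSO controls.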

[8] = qHTS assay to identify small molecule agonists of the AP-1 signaling pathway (AID 1159526; calls by dose curve; further: on the % scale 0 is the no-effect control and ±100 the full control effect)
[9] = molecular target: Retinoic acid receptor RXR-alpha (Homo sapiens) (UniProt P19793); assay: qHTS assay to identify small molecule agonists of the RXR signaling pathway (AID 1159527; calls by dose curve; further: on the % scale 0 is the no-effect control and ±100 the full control effect; nearly all actives have a fitted effect of over 35% in size)
Outline: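 Using 9-cis retinoic acid as the reference agonist, chemicals were tested in HEK 293T cells […] for 16 hr; substrate loading lasted 2 hr at room temperature.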

[10] = qHTS assay to identify small molecule agonists of the RXR signaling pathway - cell viability counter screen (AID 1159529); further: series mostly up to about 77 µM; on the % scale 0 is the no-effect control and ±100 the full control effect; nearly all actives have a fitted effect of over 50% in size
Outline: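 Compounds dissolved in DMSO were pinned onto HEK 293T cells carrying a beta-lactamase reporter under RXR-alpha control and incubated 16 hr. Cytotoxicity was then quantified by CellTiter-Glo luminescence.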

[11] = qHTS assay to identify small molecule antagonists of the retinoid acid receptor (RAR) signaling pathway - cell viability counter screen (AID 1159551); further: on the % scale 0 is the no-effect control and ±100 the full control effect; nearly all actives have a fitted effect of over 35% in size
Outline: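 C3RL4 cells were seeded overnight at 37 C, then treated with compounds plus 1 uM (final) retinol for 6 h at 37 C. Viability was read as ATP by CellTiter-Glo luminescence after 30 min at room temperature.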

[12] = qHTS assay to identify small molecule agonists of the retinoic acid receptor (RAR) signaling pathway (AID 1159553); further: on the % scale 0 is the no-effect control and ±100 the full control effect
Outline: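 C3RL4 cells carrying a RARE luciferase reporter were plated overnight at 37 C, then exposed to compounds in DMSO for 6 hr at 37 C and 5% CO2. Luminescence was read 30 min after luciferase reagent addition at room temperature.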

[13] = qHTS assay to identify small molecule antagonists of the retinoic acid receptor (RAR) signaling pathway (AID 1159552)
Outline: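 Test chemicals and DMSO controls were pin-transferred onto C3RL4 cells a day after seeding; retinol (1 uM final) followed at once. Luminescent reporter output was quantified after 6 hr of co-incubation and 30 min with detection reagent.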

Sequence of Retinoic acid receptor RXR-alpha (Homo sapiens) (P19793 whole entry, looked up): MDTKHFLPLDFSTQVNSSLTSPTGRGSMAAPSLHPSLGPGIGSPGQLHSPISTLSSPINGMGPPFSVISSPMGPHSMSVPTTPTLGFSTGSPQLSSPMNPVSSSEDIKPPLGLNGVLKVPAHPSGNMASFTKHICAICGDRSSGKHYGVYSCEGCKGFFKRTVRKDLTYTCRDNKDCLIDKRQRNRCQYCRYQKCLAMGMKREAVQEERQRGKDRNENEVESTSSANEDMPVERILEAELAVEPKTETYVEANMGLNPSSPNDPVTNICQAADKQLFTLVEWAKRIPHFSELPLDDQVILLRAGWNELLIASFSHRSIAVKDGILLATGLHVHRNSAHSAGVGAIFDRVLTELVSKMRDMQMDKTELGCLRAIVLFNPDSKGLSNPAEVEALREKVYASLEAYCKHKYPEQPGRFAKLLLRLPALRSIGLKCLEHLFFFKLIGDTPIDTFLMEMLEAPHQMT

CC/C=C\CCOC(=O)C(C)C
inactive: Potency [1] | outcome [2] | outcome [3] | outcome [4] | outcome [5] | Potency [6] | outcome [7] | Potency [8] | Potency [9] | Potency [10] | outcome [11] | Potency [12]

CCOc1ccc(OCC)c(Cl)c1
inactive: Potency [1] | outcome [2] | outcome [3] | outcome [4] | outcome [5] | Potency [6] | outcome [7] | Potency [8] | Potency [9] | Potency [10] | outcome [11] | Potency [13] | Potency [12]

CCCOCCC
inactive: outcome [2] | outcome [3] | outcome [4] | outcome [5] | Potency [6] | outcome [7] | Potency [8] | Potency [9] | Potency [10] | outcome [11] | Potency [12]

CC(C)Nc1nc(N)nc(Cl)n1
inactive: Potency [1] | outcome [2] | outcome [3] | outcome [4] | outcome [5] | Potency [6] | outcome [7] | Potency [8] | Potency [9] | Potency [10] | outcome [11] | Potency [12]

O=C(C(Cl)Cl)N1CCOC12CCCCC2
inactive: Potency [1] | outcome [2] | outcome [3] | outcome [4] | outcome [5] | Potency [6] | outcome [7] | Potency [8] | Potency [9] | Potency [10] | outcome [11] | Potency [13] | Potency [12]

COc1cc(C)ccc1C(C)C
inactive: Potency [1] | outcome [2] | outcome [3] | outcome [4] | outcome [5] | Potency [6] | outcome [7] | Potency [8] | Potency [9] | Potency [10] | outcome [11] | Potency [13] | Potency [12]

O=c1[nH]c(=O)n([C@H]2C[C@H](O)[C@@H](CO)O2)cc1C(F)(F)F
inactive: Potency [1] | outcome [2] | outcome [3] | outcome [4] | outcome [5] | Potency [6] | outcome [7] | Potency [8] | Potency [9] | Potency [10] | outcome [11] | Potency [13] | Potency [12]

CCCCC(=O)O[C@]1(C(=O)CO)[C@H](C)C[C@H]2[C@@H]3CCC4=CC(=O)C=C[C@]4(C)[C@@]3(F)[C@@H](O)C[C@@]21C
inactive: Potency [1] | outcome [2] | outcome [3] | outcome [4] | outcome [5] | Potency [6] | outcome [7] | Potency [8] | Potency [9] | outcome [11] | Potency [13] | Potency [12]

C[C@@H]1CN(c2c(F)c(N)c3c(=O)c(C(=O)O)cn(C4CC4)c3c2F)C[C@H](C)N1
inactive: Potency [1] | outcome [2] | outcome [3] | outcome [4] | outcome [5] | activity, negative = cytotoxicity [6] 2.26% [at 19 µM] | viability change, negative = cytotoxic [7] 1.46% [at 15.8 µM] | activation [8] -6.27% [at 15.8 µM] | activation [9] 12.8% [at 15.8 µM] | activity change, negative = cytotoxicity [10] 8.39% [at 15.8 µM] | activity change, negative = cytotoxicity [11] 2.38% [at 19 µM] | Potency [12]

CC(=O)N[C@@H](CC(C)C)C(=O)O
inactive: Potency [1] | outcome [2] | outcome [3] | outcome [4] | outcome [5] | Potency [6] | outcome [7] | Potency [8] | Potency [9] | Potency [10] | outcome [11] | Potency [13] | Potency [12]

CCOC(=O)[C@H](CCc1ccccc1)N[C@@H](C)C(=O)N1Cc2cc(OC)c(OC)cc2C[C@H]1C(=O)O
inactive: Potency [1] | outcome [2] | outcome [3] | outcome [4] | outcome [5] | Potency [6] | outcome [7] | Potency [8] | Potency [9] | Potency [10] | outcome [11] | Potency [12]

CCCC(CCC)(C(=O)OCC)C(=O)OCC
inactive: Potency [1] | outcome [2] | outcome [3] | outcome [4] | outcome [5] | Potency [6] | outcome [7] | Potency [8] | Potency [9] | Potency [10] | outcome [11] | Potency [13] | Potency [12]

Cc1cc(S(=O)(=O)O)c(N)cc1Cl
inactive: Potency [1] | outcome [2] | outcome [3] | outcome [4] | outcome [5] | Potency [6] | outcome [7] | Potency [8] | Potency [9] | outcome [11] | Potency [13] | Potency [12]

CCCCCCCCCC/C=C/C#N
inactive: Potency [1] | outcome [2] | outcome [3] | outcome [4] | outcome [5] | Potency [6] | outcome [7] | Potency [8] | Potency [10] | outcome [11] | Potency [12]

COC(C)CCO (configuration not stated)
inactive: Potency [1] | outcome [2] | outcome [3] | outcome [4] | outcome [5] | Potency [6] | outcome [7] | Potency [8] | Potency [10] | outcome [11] | Potency [13] | Potency [12]

CS(=O)(=O)c1ccc([C@@H](O)[C@@H](CF)NC(=O)C(Cl)Cl)cc1
inactive: Potency [1] | outcome [2] | outcome [3] | outcome [4] | outcome [5] | Potency [6] | outcome [7] | Potency [8] | Potency [10] | outcome [11] | Potency [13] | Potency [12]

O=C1CCCc2ccccc21
inactive: Potency [1] | outcome [2] | outcome [3] | outcome [4] | outcome [5] | Potency [6] | outcome [7] | Potency [8] | Potency [10] | outcome [11] | Potency [12]

Reference: PubChem BioAssay (Tox21)
